This is a sample that favours compounds with a hit; in the whole collection about 10% have one here.
G9a block = qHTS Assay for Inhibitors of Histone Lysine Methyltransferase G9a. actives 8.8% (n = 350,000). AID 504332, 2011. G9a H3K9 monomethylation, AlphaScreen, 2 h. Histone-lysine N-methyltransferase EHMT2 (Homo sapiens), Q96KQ7. Potency, µM (doses to about 102 µM), inactives show at the highest dose activity, negative = inhibition, usual class: inhibitors; also: potency is read from the fitted curve at half-maximal effect; % is scaled to controls: 0 for no effect and ±100 for the full control effect; nearly all actives have a fitted effect of over 75% in size
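AlphaScreen detection with an anti-monomethyl H3K9 antibody quantified product after a 2 h room-temperature reaction containing 500 nM biotinylated H3K9 peptide, 20 µM SAM and 20 nM enzyme, which had been preincubated 15 min with compound.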
JMJD2A Tudor = qHTS Assay for Inhibitors of JMJD2A-Tudor Domain. Lysine-specific demethylase 4A (Homo sapiens), O75164. AlphaScreen JMJD2A-Tudor / H3K4me3 peptide binding. Potency, µM (doses to about 114 µM), inactives show top-dose activity change, negative = inhibition, usual class: inhibitors. actives 4.4% (n = 390,000); also: potency is read from the fitted curve at half-maximal effect; % is scaled to controls: 0 for no effect and ±100 for the full control effect; nearly all actives have a fitted effect of over 50% in size
Target sequence (O75164 whole entry, looked up, the tested form may be a part): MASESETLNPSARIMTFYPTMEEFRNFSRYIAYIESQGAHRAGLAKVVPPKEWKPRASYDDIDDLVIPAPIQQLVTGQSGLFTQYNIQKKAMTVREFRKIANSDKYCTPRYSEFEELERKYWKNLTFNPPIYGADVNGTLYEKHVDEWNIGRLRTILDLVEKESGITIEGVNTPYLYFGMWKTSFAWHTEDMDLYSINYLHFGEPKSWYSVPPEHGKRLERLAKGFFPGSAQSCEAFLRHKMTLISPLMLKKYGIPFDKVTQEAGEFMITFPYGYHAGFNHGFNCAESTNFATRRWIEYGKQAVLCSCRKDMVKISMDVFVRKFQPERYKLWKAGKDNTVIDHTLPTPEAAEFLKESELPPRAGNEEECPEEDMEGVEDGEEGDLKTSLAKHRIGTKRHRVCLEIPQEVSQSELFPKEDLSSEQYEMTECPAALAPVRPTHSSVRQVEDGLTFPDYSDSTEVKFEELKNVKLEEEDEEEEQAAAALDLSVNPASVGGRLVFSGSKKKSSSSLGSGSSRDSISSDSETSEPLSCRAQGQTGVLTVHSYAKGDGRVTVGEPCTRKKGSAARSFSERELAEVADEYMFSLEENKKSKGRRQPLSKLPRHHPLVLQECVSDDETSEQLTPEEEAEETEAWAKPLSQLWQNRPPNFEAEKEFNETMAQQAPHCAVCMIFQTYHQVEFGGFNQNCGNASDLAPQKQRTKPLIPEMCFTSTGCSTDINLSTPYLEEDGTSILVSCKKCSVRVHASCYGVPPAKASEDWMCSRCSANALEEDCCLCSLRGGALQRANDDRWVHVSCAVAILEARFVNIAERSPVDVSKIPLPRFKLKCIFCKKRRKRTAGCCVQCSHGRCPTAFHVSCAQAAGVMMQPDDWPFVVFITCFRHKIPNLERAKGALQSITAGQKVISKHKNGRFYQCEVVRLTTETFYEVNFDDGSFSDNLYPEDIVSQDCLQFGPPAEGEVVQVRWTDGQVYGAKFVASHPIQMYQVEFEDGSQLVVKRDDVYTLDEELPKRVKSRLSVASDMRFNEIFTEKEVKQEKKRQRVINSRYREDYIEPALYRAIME
BAZ2B block = qHTS Assay for Inhibitors of BAZ2B | Bromodomain adjacent to zinc finger domain protein 2B (Homo sapiens), Q9UIF8 | AlphaScreen BAZ2B-H3K14Ac peptide displacement | Potency, µM (highest dose often 114 µM), inactives show at the top dose activity change, negative = inhibition, actives largely listed as inhibitors | actives 4.4% (n = 360,000); also: potency is read from the fitted curve at half-maximal effect; % is scaled to controls: 0 for no effect and ±100 for the full control effect; nearly all actives have a fitted effect of over 60% in size
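AlphaScreen displacement: compounds (up to 110uM) incubated 30 min at room temperature with a preformed 50 nM BAZ2B/50 nM biotinylated H3K14Ac peptide complex in PBS pH 7.4 with Tween-20. Donor and acceptor beads at 10 ug/mL final added, 20 min light-protected before reading.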
CtBP-E1A blk = qHTS Assay for Inhibitors of the CtBP/E1A Interaction | CtBP / adenovirus E1A interaction (AlphaScreen) | activity change, % (no concentration beside the values) | actives 0.49% (n = 340,000) | AlphaScreen GST-E1A/His-CtBP binding, 1536-well; hits give low values; in the data active = activity change below about -65%; inconclusive = mostly about -30% to -63%; also: % is scaled to controls: 0 for no effect and ±100 for the full control effect
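In 5 uL wells, 23 nL compound meets equimolar GST-E1A and His-CtBP (5X stock 125 nM each) for 2 h, 37 °C. Beads (5X, 50 ug/mL) then 1 h, 37 °C, dark.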
Six1-Eya2 blk = qHTS Assay for Inhibitors of the Six1/Eya2 Interaction; AID 651725, 2012; actives 0.56% (n = 360,000); AlphaScreen GST-Six1/His-Eya2 binding, biochemical; hits give low values; activity change, % (no concentration beside the values); Homeobox protein SIX1 (Homo sapiens) + Protein phosphatase EYA2 (Homo sapiens), …; in the data active = activity change below about -65%; inconclusive = mostly about -30% to -63%; also: % is scaled to controls: 0 for no effect and ±100 for the full control effect
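GST-Six1 + His-Eya2 (5X stock: 250/500 nM); Tris pH 8.0, 300 mM NaCl, 0.05% BSA, 0.02% Tween 20; GSH donor/Ni acceptor beads; 1 h 37 °C dark; AlphaScreen readout.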
HP1b binding inh = HTS for Inhibitors of HP1-beta Chromodomain Interactions with Methylated Histone Tails; Chromobox protein homolog 1 (Homo sapiens), P83916; AlphaScreen HP1-beta / biotin-H3K9me3 peptide binding; Potency, µM (series often up to 114 µM), without a hit: at the highest dose activity change, negative = inhibition, usual class: inhibitors; actives 0.56% (n = 390,000); also: potency is read from the fitted curve at half-maximal effect; nearly all actives have a fitted effect of over 70% in size
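Compound inhibition of the preformed complex between 50 nM HP1-beta and 50 nM biotinylated H3K9me3 peptide was read by AlphaScreen. Buffer was PBS pH 7.4 with 0.01% Tween-20. Incubations ran 30 min at room temperature, with 10 ug/mL donor/acceptor beads.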
Active calls of the source: *; ? = inconclusive; · = not tested or not shown; ! = not confirmed by another sample; [ ] = dose if it differs, or a comment. Unless noted, calls follow the shape of the dose curve; as a rule, active = well fitted inhibition curve with a large enough effect; inconclusive = small, poorly fitted or top-dose-only effect; inactive = no such curve, though single readings can be large or run the other way.

SMILES	G9a block	JMJD2A Tudor	BAZ2B block	CtBP-E1A blk	Six1-Eya2 blk	HP1b binding inh
CC1=C(C(=O)Nc2ccc(Cl)cc2)C(c2cccs2)n2nc(SCc3cccc(Cl)c3)nc2N1 (configuration not stated)	?	-5.1%	-8.9%	·	·	9.8%
O=S(=O)(c1ccccc1)c1nc(-c2ccccc2)oc1N1CCOCC1	3.6%	-22.1%	-6.4%	-11.6	1.2	28.5%
O=C(CSc1nnc(-c2ccccc2O)n1-c1ccccc1)Nc1cccc(C(=O)O)c1	50.1µM*	-2.8%	?	-1.0	-22.1	18.4%
COc1cccc(Cn2c(SCC(=O)N(C)c3ccccc3)nc3ccccc32)c1	-6.9%[59 µM]	-10.3%	-16.7%	·	·	5.2%
CSc1ccc(/C=N/n2c(C)nnc2C)cc1	?	0.7%	-3.8%	0.5	-5.8	10.4%
CCCOc1cccc(C2c3c(oc4ccccc4c3=O)C(=O)N2c2nncs2)c1 (configuration not stated)	19.2%[59 µM]	-18.2%	-6.6%	·	·	42.1%
N#C/C(=C/c1ccc(Br)o1)C(N)=S	31.6µM*	·	?	·	·	·
O=C(O)/C=C/c1cccnc1	16.2%[59 µM]	-2.7%	-3.4%	2.3	-18.8	26.7%
COc1ccc(NC(=O)CN2CCN(CC(=O)Nc3ccccc3Cl)CC2)c(OC)c1	44.7µM*	-12.3%	-1.5%	7.6	3.0	29.5%
CCOC(=O)C1CCCN(C(=O)c2ccc3c(c2)OCO3)C1 (configuration not stated)	14.4%[59 µM]	0.8%[57.1 µM]	-3.1%	7.4	9.3	39.1%
Nc1cccc(S(=O)(=O)N2CCOCC2)c1	·	-14.9%	·	·	·	27.1%
CC(C)CC(=O)Nc1ccc(C(=O)CN2CCN(c3ccc(O)cc3)CC2)cc1	5.01µM*	?	50.1µM*	-1.4	0.2	-32.6%
COc1ccc(NC(=O)CN2CCN(CC(=O)Nc3ccccc3F)CC2)cc1OC	44.7µM*!	-18.9%	-5.2%	-3.5	-2.5	33.8%
CCOc1ccc(-n2c(SCC(=O)N3CCCCC3)nc3c([nH]c4ccccc43)c2=O)cc1	7.0%[59 µM]	-1.0%	-0.5%	·	·	22.6%[57 µM]
COC(=O)c1c(NC(=O)CCCOc2ccc(C(C)(C)C)cc2)sc2c1C(C(=O)OC)CC2 (configuration not stated)	1.41µM*	56.2µM*	28.2µM*	·	·	-24.0%
Fc1ccc(Nc2ncnc3onc(-c4ccc(Cl)cc4)c23)cc1Cl	26.7%[59 µM]	18.9%	6.5%	·	·	101.8%
CCN(CC)S(=O)(=O)c1ccc2c(c1)N(CC(=O)Nc1ccc(Cl)cc1)C(=O)C1CCCN21 (configuration not stated)	?	-13.6%	-14.8%	·	·	30.5%
OCC1(CO)COC2(CCCC2)N1	-4.6%[12.7 µM]	15.8µM*	3.7%	7.0	5.6	-6.1%
COc1cc(C(=O)Nc2cccc(-c3nnc(-c4ccco4)o3)c2)ccc1OC(C)=O	12.6%[59 µM]	-15.8%	-8.3%	?	-86.4*	3.9%
Cc1ccccc1NS(=O)(=O)c1ccc(OCC(=O)NCc2ccco2)cc1	-36.1%[59 µM]	-30.7%	0.6%	-11.0	-1.4	-6.0%
CCOC(=O)C1=C(CN2CCN(c3cccc(OC)c3)CC2)NC(=O)NC1c1ccc(OC)cc1 (configuration not stated)	-28.2%[59 µM]	?	?	·	·	-1.2%
Fc1ccc(N2CCN(C(=S)NCC3CCCO3)CC2)cc1 (configuration not stated)	·	-8.5%	-1.7%	-2.1	-2.1	22.3%
CC(C)CCNc1c(-c2cccs2)nc2ccccn12	44.7µM*	-13.9%	-30.2%	-4.8	-0.1	24.2%
CC#C[C@]1(O)CC[C@H]2C3CCC4=CC(=O)CCC4=C3[C@@H](c3ccc(N(C)C)cc3)C[C@@]21C (some centres not stated)	2.82µM*	·	·	·	·	·
CCOc1ccc(C2c3c(oc4ccccc4c3=O)C(=O)N2Cc2ccc3c(c2)OCO3)cc1 (configuration not stated)	-16.8%[59 µM]	-15.1%	-7.5%	·	·	17.0%
SMILES	G9a block	JMJD2A Tudor	BAZ2B block	CtBP-E1A blk	Six1-Eya2 blk	HP1b binding inh
COc1ccc(/C=N/NS(=O)(=O)c2ccc(F)cc2)cc1COc1cc(F)ccc1[N+](=O)[O-]	6.31µM*	-9.1%	-19.4%	10.2	-4.4	45.1%
CCC[n+]1cn(/C(C(=S)Nc2cccc(Cl)c2C)=C(/[O-])c2ccc(OC)c(OC)c2)c2ccccc21	39.8µM*	?	?	-20.5	-1.7	-18.6%
O=C(Nc1ccc(N2CCCCC2)c(Cl)c1)c1cccnc1	12.2%	-6.9%	6.2%	-2.1	0.5	-2.4%
CC(C)=CCOc1ccc2ccc(=O)oc2c1	6.9%[12.7 µM]	4.1%	10.1%	10.8	-6.0	49.5%
O=C(CCCCCN1C(=O)CCC1=O)Nc1ncn[nH]1	13.1%[12.7 µM]	50.1µM*	50.1µM*	14.2	-3.9	47.2%
S=c1[nH]nc(C2CCCCC2)n1/N=C/c1cccc(Br)c1	79.4µM*	3.1%	3.1%	1.2	0.6	41.4%
Cc1cc(C)nc(N/N=C/c2ccccc2)n1	21.5%[59 µM]	-3.7%	-2.7%	5.8	1.8	38.0%
CCCC(NC(=O)CCc1c(C)c2cc3c(-c4ccccc4)coc3cc2oc1=O)C(=O)O (configuration not stated)	-1.7%	-5.5%	1.5%	-67.8*	-17.1	28.3%
Cc1ccc(NC(=S)Nc2cccc3ccccc23)cc1	·	-26.9%	?	-11.7	-10.1	-6.9%
CC(C)C(C)NC(=O)COC(=O)c1cccc(C(=O)OCC(=O)NC(C)C(C)C)n1 (configuration not stated)	10µM*	?	?	·	-2.8	29.3%
Cc1ccc2c(ccc(=S)n2C)c1	39.8µM*	-18.6%	?	-11.1	-10.7	39.0%
CN(C)c1ccc(NC(=O)COC(=O)c2cc(=O)c3ccccc3o2)cc1	10µM*	-14.6%	-30.9%	-8.7	-5.7	38.2%
Cc1cccc(S(=O)(=O)Nc2ccc3c(c2)OCCO3)c1	·	-32.2%	0.2%	·	2.7	5.0%
O=C(CCC(=O)c1cccs1)OCc1nnc(-c2ccccc2)o1	13.6%[12.7 µM]	50.1µM*	4.4%	4.2	0.3	?
